# Source: PubChem BioAssay (NCATS)
# Where “and” joins values, the source holds several entries; their conditions need not be identical. Equal entries are not always repeated. Results filed as inconclusive are left out. Values without a mark were called inactive. Calls of active or inactive are those of the source. Calls come from the whole dose curve.
# Experiment: Cell Viability - SK-N-SH (AID 435);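 note: compound exposure lasted 40 h at 37 °C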
# Conditions: SK-N-SH neuroblastoma cell viability qHTS
# Description: NIH Chemical Genomics Center [NCGC]
# NIH Molecular Libraries Screening Centers Network [MLSCN]
# National Institutes of Environmental Health Sciences [NIEHS]
# National Toxicology Program [NTP]
# We have developed a 1536-well cell-based assay for quantitative high throughput screening (qHTS) against a number of cell lines to determine in vitro cytotoxicity of small molecules. This particular assay uses the SK-N-SH cell line which is derived from human neuroblastoma.
# NCGC Assay Protocol Summary:
# The CellTiter-Glo luminescent cell viability assay (Promega) is a homogeneous method to measure the number of viable cells in culture. The end point readout of this assay is based on quantitation of intracellular ATP, an indicator of metabolic activity, using the luciferase reaction. Luciferase catalyzes the oxidation of beetle Luciferin to oxyluciferin and light in the presence of ATP. The luminescent signal is proportional to amount of ATP present.
# Using the CellTiter-Glo luminescent cell viability assay, the amount of cellular ATP was measured in the SK-N-SH cell line with complete culture medium following compound treatment for 40 hours. The assay was performed in opaque white Kalypsys 1536-well plates. In the screen, tamoxifen and doxorubicin were used as positive controls. Library compounds were measured for their ability to cause acute toxicity in the cell line, as reflected by a decrease in intracellular ATP levels, in a concentration-dependent manner. Data were normalized to the controls for basal activity (DMSO only) and 100% inhibition (100 uM tamoxifen). AC50 values were determined from concentration-response data modeled with the standard Hill equation.
# qHTS protocol fo CellTiter Glo SK-N-SH cellular assay
# [Step] [Parameter] [Value] [Description]
# 1. Reagent; 5 uL; 1500 SK-N-SH cells/well
# 2. Time; 5 hr; 37 °C incubation
# 4. Controls; 23 nL; Tamoxifen 0.34 uM to 100 uM & Doxorubicin 0.02 nM to 100 uM
# 5. Time; 40 hr; 37 °C incubation
# 6. Reagent; 5 uL; CellTiter Glo reagent
# 7. Time; 20 min; Room Temperature
# 8. Detection; Luminescence; Viewlux plate reader
# Keywords: cell viability, cytotoxicity, SK-N-SH cell line, luminescence, NTPHTS, NTPHTS_NCGC, NIEHS, EPA, DSSTox, MLSMR, MLSCN, NIH Roadmap, qHTS, NCGC
# Potency is the fitted concentration of half-maximal effect.
row,Compound,Potency
1,COc1ccc2nc(N)sc2c1,> 92 µM
2,c1ccc2scnc2c1,> 92 µM
3,c1ccccc1,> 92 µM
4,CCCCC(CC)CN (stereo not given),> 92 µM
5,CC(=O)OC/C=C(\C)CCC=C(C)C,> 92 µM
6,COc1ccc(/C=C/c2cc(OC)cc(=O)o2)cc1,> 92 µM
7,O=NO,> 92 µM
8,CCCCCCCCCCCC(=O)O,> 92 µM
9,O=[N+]([O-])c1cccc(Cl)c1Cl,> 92 µM
10,O=C(O)CC(C(=O)O)C(CC(=O)O)C(=O)O (stereo not given),> 92 µM
11,C1OCOCO1,> 92 µM
12,C=CC(=O)OCCOCCOCCOCCOC(=O)C=C,10.9 µM (active) and 23.1 µM (active)
13,Nc1ccc(S(=O)(=O)O)cc1,> 92 µM
14,Clc1cc(Cl)c(Cl)cc1Cl,> 92 µM
15,S=C1NC=NC2N=CNC12 (stereo not given),0.237 µM (active)
16,CCC(C)c1ccccc1O (stereo not given),> 92 µM
17,COC(=O)c1ccc(C=O)cc1,> 92 µM
18,Nc1ccc(Cl)cc1Cl,> 92 µM
19,O=C(O)c1ccccc1C(c1ccc(O)cc1)c1ccc(O)cc1,> 92 µM
20,COC(=O)CCCCC(=O)OC,> 92 µM

row,Compound,Potency
1,CC1=CC(C)(C)Nc2ccccc21,> 92 µM
2,COC(=O)c1ccc(C)cc1,> 92 µM
3,CCCCCCCCO,> 92 µM
4,O=C1c2ccccc2C(=O)C1c1ccc2ccccc2n1,34 µM (active)
5,ClCCCl,> 92 µM
6,Cc1ccc([N+](=O)[O-])c(C)c1,> 92 µM
7,O=C(/C=C/c1ccc(O)c(O)c1)O[C@@H](C(=O)O)[C@@H](OC(=O)/C=C/c1ccc(O)c(O)c1)C(=O)O,> 92 µM
8,Cc1ccc([N+](=O)[O-])cc1N,> 92 µM
9,OCCNCCO,> 92 µM
10,CCCN(CCC)C(=O)SCC,> 92 µM
11,COc1cc(/C=C/c2ccccc2)oc(=O)c1,> 92 µM
12,CC12CCC(CC1=O)C2(C)C (stereo not given),> 92 µM
13,CC1=C2[C@H](/C=C(\C)C(=O)O)CC[C@@H](C)[C@H]2CC1,> 92 µM
14,CCCCOCCO,> 92 µM
15,Clc1cc(Cl)c(Cl)c(Cl)c1Cl,> 92 µM
16,CC(C)=CCCC(C)CCO (stereo not given),> 92 µM
17,COc1c2ccoc2cc2oc(=O)ccc12,> 92 µM
18,CCCCCCCCCCCCCCC1CO1 (stereo not given),> 92 µM
19,O=C(O)c1ccccc1,> 92 µM
20,CCO[Si](CCCN)(OCC)OCC,> 92 µM
